# KB-3-1 tox – kills parental KB-3-1 adenocarcinoma cells | Potency, µM (titrated, usually from 46.1 µM), usual class: cytotoxic | KB-3-1 viability, CellTiter-Glo ATP luminescence, 72 h | AID 1347075 | hit rate 1.4% among 400,000; also: % is scaled to controls: 0 for no effect and ±100 for the full control effect; nearly all actives have a fitted effect of over 60% in size
#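 Viability of parental KB-3-1 cells, measured by CellTiter-Glo luminescence, followed a 72 h incubation at 37 °C with pinned compounds in phenol-red-free DMEM containing 10% FBS.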
# MCF10A rerep – DNA re-replication induction in MCF 10a cells | MCF 10A DNA re-replication, Hoechst nuclear intensity, 48 h | Potency, µM (top dose mostly 46.1 µM), for the others: top-dose activity, positive = re-replication, hits mostly activators | hit rate 2.9% among 350,000; also: % of control where 0% means no effect; nearly all actives have a fitted effect of over 50% in size
# SW480 rereplic – induces DNA re-replication in SW480 colon adenocarcinoma cells; Potency, µM (highest dose often 46.1 µM), for the others: at the top dose re-replication activation, hits mostly activators; SW480 DNA re-replication, Hoechst DNA content imaging, 48 h; AID 624297; hit rate 1.8% among 340,000; also: % of control where 0% means no effect; nearly all actives have a fitted effect of over 55% in size
#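 Treated cells incubate 48 hr (37 C, 5% CO2), are stained 40 min with Hoechst, and nuclear fluorescence is enumerated; a rise in nuclei with high DNA signal marks re-replication.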
# KB-V1 MDR tox – kills drug-selected multidrug resistant KB-V1 cells. KB-V1 MDR cells viability, CellTiter-Glo, 72 h. Potency, µM (top dose mostly 46.1 µM), usual class: cytotoxic. hit rate 3.4% among 400,000; also: % is scaled to controls: 0 for no effect and ±100 for the full control effect; nearly all actives have a fitted effect of over 60% in size
#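 Luminescent ATP read-out (CellTiter-Glo, 10 min) measures survival of drug-selected KB-V1 MDR cells after 72 h, 37 degrees C compound exposure. Medium: phenol-red-free DMEM, 10% FBS. Values from fitted concentration-response curves.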
# RORgamma inh – inhibitors of mouse ROR gamma transcriptional activity | Drosophila S2 Gal4-RORgamma UAS-luciferase reporter, 20 h | Potency, µM (highest dose often 53.6 µM), inactives show at the highest dose activity change, negative = inhibition, actives largely listed as inhibitors | hit rate 5.4% among 310,000 | AID 2551; also: % is scaled to controls: 0 for no effect and ±100 for the full control effect; nearly all actives have a fitted effect of over 60% in size
# Target sequence (P51450 whole entry, looked up, the tested form may be a part): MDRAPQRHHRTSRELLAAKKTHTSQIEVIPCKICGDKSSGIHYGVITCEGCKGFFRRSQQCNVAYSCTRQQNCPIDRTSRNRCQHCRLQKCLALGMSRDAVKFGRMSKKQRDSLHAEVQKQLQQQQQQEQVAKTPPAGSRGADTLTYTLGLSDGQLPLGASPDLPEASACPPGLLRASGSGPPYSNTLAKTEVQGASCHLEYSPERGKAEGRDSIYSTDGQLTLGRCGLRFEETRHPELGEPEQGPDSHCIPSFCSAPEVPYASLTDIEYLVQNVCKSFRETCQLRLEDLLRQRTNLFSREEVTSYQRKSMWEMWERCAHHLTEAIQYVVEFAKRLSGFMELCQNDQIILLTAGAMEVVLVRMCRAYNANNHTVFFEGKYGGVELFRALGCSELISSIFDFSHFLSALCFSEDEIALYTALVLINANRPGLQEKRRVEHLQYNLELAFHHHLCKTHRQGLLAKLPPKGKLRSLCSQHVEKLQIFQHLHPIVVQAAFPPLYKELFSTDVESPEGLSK
#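 Read-out: Photinus luciferase luminescence; inhibitors lower reporter signal. Insect Schneider cells with Gal4-ROR gamma fusion under metallothionein promoter, UAS reporter; 700 uM final copper sulfate induction, 20 hr, ambient temperature.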
# Gal4-VP16 FLuc – counter-screen for ROR gamma inhibitors: Gal4-VP16 reporter; Potency, µM (highest dose often 53.6 µM), without a hit: at the top dose activity, negative = inhibition, usual class: inhibitors; hit rate 3.5% among 310,000; Drosophila S2 Gal4-VP16 UAS-luciferase, luminescence, 20 h;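 also: Gal4-VP16 expression switched on by copper sulfate through the metallothionein promoter; % is scaled to controls: 0 for no effect and ±100 for the full control effect; nearly all actives have a fitted effect of over 50% in size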
# An asterisk follows results filed as active; i = inactive; ? = inconclusive; . = no result shown; [ ] = another dose, or the depositor's remark. A selection: hits, their analogues and other compounds. The true share with any hit is near 10%. Calls follow the shape of the dose curve; as a rule, active = well fitted curve in the direction sought with a large enough effect; inconclusive = small, poorly fitted or top-dose-only effect, or another doubt; inactive = no such curve, though single readings can be large; an effect the other way counts as inactive or inconclusive. Potency is read from the fitted curve at half-maximal effect.
SMILES,KB-3-1 tox,MCF10A rerep,SW480 rereplic,KB-V1 MDR tox,RORgamma inh,Gal4-VP16 FLuc
CCCCN(C)C(=O)Cn1c(SCC(=O)Nc2ccc(C)c(C)c2)nc2ccccc21,i,.,.,i,.,.
COc1ccc(-n2c(C)nc3c(cnn3-c3ccc(C)cc3)c2=O)cc1,i,?,-14.8%,i,21.0%,2.0%
CCCC(=O)Nc1nc2ccc(C(=O)OCC)cc2s1,i,0.9%,-4.8%,i,27.3%,-9.5%
CCc1cc(C(=O)N(C)CC(=O)Nc2c(Cl)cccc2Cl)sc1C,i,19.1%,2.9%,18.4µM*,.,.
Cc1cc(C)n2c(NCc3ccccc3)c(-c3cc4ccccc4o3)nc2n1,i,.,.,?,.,.
N#CCCn1cc(/C=N/O)c(-c2ccc(F)cc2)n1,i,-0.6%,1.3%,?,-14.2%,-5.7%
O=C(N[C@@H]1CC[C@@H](CCNC(=O)C2CCOCC2)O[C@@H]1CO)c1ccncc1,i,.,.,i,.,.
COc1cc(OC)nc(Nc2nc(CN)cs2)n1,i,.,.,i,.,.
Cc1cc(C(=O)N/N=C/c2sc(N3CCOCC3)nc2-c2ccccc2)c(C)o1,i,?,?,i,?,0.7%
Cc1cccc(NC(=O)C2(C)CC3c4ccccc4C2c2ccccc23)c1C (centres undefined),?,7.9%,-83.2%,7.31µM*,1.6%,-11.1%
CC[C@@H](c1ccccc1)n1c(=O)n2n(c1=O)[C@H]1[C@H](O)[C@H]3O[C@H]3C(=O)[C@H]1CC2,.,.,.,.,2.5%[10 µM],-3.7%[10 µM]
COc1cccc([C@@H]2Oc3ccc(OC)cc3C(=O)[C@H]2OC(=O)NCc2ccco2)c1,.,.,.,.,-13.1%,-12.2%
CC(C)(C)C(=O)Nc1cccc(-c2nc3ccccc3[nH]2)c1,i,-8.3%,-4.0%[9.22 µM],i,43.5%,4.4%
CN1CCN(CCCN2c3ccccc3Sc3ccc(S(=O)(=O)N(C)C)cc32)CC1,i,?,-38.3%,20.6µM*,2.5%[2.98 µM],-5.3%[17 µM]
Fc1ccc2nc(Nc3nc4c(F)cccc4s3)sc2c1,i,?,.,?,2µM*,5.62µM*
O=C(/C=C/c1cccc(F)c1)OCC(=O)N1CCCC1,i,?,8.2µM*,i,.,.
O=C(NCc1ccccn1)C1CN(S(=O)(=O)c2ccccc2)CCN1S(=O)(=O)c1ccccc1 (centres undefined),i,-3.7%,-3.1%,i,11.2µM*,-7.2%
CC(C)c1ccc(OCC(=O)NCc2ccccc2)cc1,i,1.8%,1.3%[9.22 µM],?,12.1%,-6.6%
O=C1OCC2=C1C(c1ccc(F)cc1)Sc1ccccc1N2 (centres undefined),i,15.1%,-6.2%,?,?,-19.6%
COc1cccc(NC(=O)CN(C)C(=O)COc2ccc3ccccc3c2)c1,i,2.0%,3.6%,14.6µM*,-43.3%,-6.0%
CCC(=O)OCCNc1cc(Sc2nc3ccccc3s2)c2nonc2c1[N+](=O)[O-],i,-9.4%,-11.5%,i,-37.3%,4.47µM*
CCSc1oc(-c2cccs2)nc1S(=O)(=O)c1ccc(Br)cc1,i,.,.,i,.,.
COCCN(C(=S)Nc1ccccc1C)C(C)c1ccco1 (centres undefined),i,-2.1%,0.7%,i,?,6.8%
CC(C)C[C@H](NC(=O)c1[nH]cnc1C(=O)N[C@@H](Cc1ccccc1)C(=O)OCc1ccccc1)C(=O)OCc1ccccc1,i,2.0%,15.0%,i,11.2µM*,11.2µM*
NC(=O)c1cc(N2C(=O)C=CC2=O)ccc1Cl,i,18.4µM*,?,i,7.08µM*,7.08µM*
SMILES,KB-3-1 tox,MCF10A rerep,SW480 rereplic,KB-V1 MDR tox,RORgamma inh,Gal4-VP16 FLuc
Cc1ccc(C(O)(C(=O)NNc2ccc3ccccc3n2)c2ccc(C)cc2)cc1,i,?,17.2%,?,10µM*,8.91µM*
Cc1ccc(S(=O)(=O)/C=C/C#N)cc1,.,.,.,.,1.12µM*,0.562µM*
COc1ccc(/C=C/C(=O)c2cccs2)c(OC)c1,.,.,.,.,12.6µM*,35.5µM*
CCOC(=O)c1noc2ncnc(Nc3cc(Cl)c(OC)cc3OC)c12,i,.,.,i,.,.
COc1ccc2c(c1)Sc1ccccc1N2,?,?,-0.5%,?,6.31µM*,6.31µM*
COc1ccc(NC(=S)NCc2ccc(F)cc2)cc1,i,1.1%,0.7%,i,7.94µM*,?
Cn1ncc2c(Nc3ccc4ccccc4c3)ncnc21,i,?,16.4µM*,?,32.5%,17.9%
Cc1ccc(N(C)S(=O)(=O)c2ccc(-c3cc(C)no3)s2)cc1,i,9.2µM*,?,?,4.1%,-3.0%
COc1ccc(OCCN2C(=O)c3cccc(N)c3C2=O)cc1,i,?,?,i,51.0%,25.0%
Nn1cnnc1N/N=C/c1ccc(Cl)c([N+](=O)[O-])c1,i,?,?,?,?,?
COc1ccc(N2CCN(CC(O)COc3ccccc3C(C)(C)C)CC2)cc1 (centres undefined),i,.,.,i,.,.
Cc1ccc2cc(CN(C(=O)c3cccs3)c3ccccc3)c(=O)[nH]c2c1,i,?,?,i,-0.3%,-5.1%
CCn1cc(C(=O)OCC(=O)c2ccccc2)c(=O)c2ccc(C)nc21,i,-1.5%,-2.0%,?,16.6%,-3.3%[10 µM]
CCCCNC(=S)Nc1ccc(Oc2ccccc2)cc1,i,-0.5%,-3.6%,i,1.41µM*,5.62µM*
N#Cc1ccc(NC(=S)/N=C(\N)c2ccccc2)cc1,i,.,.,i,.,.
COc1cccc(-c2cc(NC=O)c3ncc(-c4ccc(OC)c(OC)c4)n3c2)c1,13µM*,.,.,14.6µM*,.,.
COc1ccc(C(=O)Nc2nnc(SCC(=O)NC3CCCC3)s2)c(OC)c1,i,5.3%,?,?,3.16µM*,?
Cc1cc(-c2ccc(S(=O)(=O)NCc3ccccc3Cl)s2)on1,i,.,.,i,.,.
CN(C)S(=O)(=O)c1cccc(C(=O)Nc2ccc(Cl)cn2)c1,i,-1.7%,4.4%,23.1µM*,-43.0%,17.3%
Cc1cc(C)c(NC(=O)c2cccc3c2C(=O)N(C2CCCCC2)C3)c(C)c1,20.6µM*,?,-6.7%,?,-20.4%,5.5%
